# Hit rate of the full screen: of about 310,000 compounds, about 14,000 (4.5%) showed an effect of 50% or more. Effects have a minus sign here. For the sample, strong results were picked, then their nearest neighbours and some compounds at random.
# Biological target: human ether-à-go-go-related gene (hERG) potassium channel (human, UniProt Q12809)
# Experiment: primary screen, population patch clamp on CHO cells stably expressing hERG; higher = less effect of the substance
# 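Also: peak tail current of the secondary pulse compared with the same well before compound.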
# Sequence of human ether-à-go-go-related gene (hERG) potassium channel (Q12809 whole entry, looked up): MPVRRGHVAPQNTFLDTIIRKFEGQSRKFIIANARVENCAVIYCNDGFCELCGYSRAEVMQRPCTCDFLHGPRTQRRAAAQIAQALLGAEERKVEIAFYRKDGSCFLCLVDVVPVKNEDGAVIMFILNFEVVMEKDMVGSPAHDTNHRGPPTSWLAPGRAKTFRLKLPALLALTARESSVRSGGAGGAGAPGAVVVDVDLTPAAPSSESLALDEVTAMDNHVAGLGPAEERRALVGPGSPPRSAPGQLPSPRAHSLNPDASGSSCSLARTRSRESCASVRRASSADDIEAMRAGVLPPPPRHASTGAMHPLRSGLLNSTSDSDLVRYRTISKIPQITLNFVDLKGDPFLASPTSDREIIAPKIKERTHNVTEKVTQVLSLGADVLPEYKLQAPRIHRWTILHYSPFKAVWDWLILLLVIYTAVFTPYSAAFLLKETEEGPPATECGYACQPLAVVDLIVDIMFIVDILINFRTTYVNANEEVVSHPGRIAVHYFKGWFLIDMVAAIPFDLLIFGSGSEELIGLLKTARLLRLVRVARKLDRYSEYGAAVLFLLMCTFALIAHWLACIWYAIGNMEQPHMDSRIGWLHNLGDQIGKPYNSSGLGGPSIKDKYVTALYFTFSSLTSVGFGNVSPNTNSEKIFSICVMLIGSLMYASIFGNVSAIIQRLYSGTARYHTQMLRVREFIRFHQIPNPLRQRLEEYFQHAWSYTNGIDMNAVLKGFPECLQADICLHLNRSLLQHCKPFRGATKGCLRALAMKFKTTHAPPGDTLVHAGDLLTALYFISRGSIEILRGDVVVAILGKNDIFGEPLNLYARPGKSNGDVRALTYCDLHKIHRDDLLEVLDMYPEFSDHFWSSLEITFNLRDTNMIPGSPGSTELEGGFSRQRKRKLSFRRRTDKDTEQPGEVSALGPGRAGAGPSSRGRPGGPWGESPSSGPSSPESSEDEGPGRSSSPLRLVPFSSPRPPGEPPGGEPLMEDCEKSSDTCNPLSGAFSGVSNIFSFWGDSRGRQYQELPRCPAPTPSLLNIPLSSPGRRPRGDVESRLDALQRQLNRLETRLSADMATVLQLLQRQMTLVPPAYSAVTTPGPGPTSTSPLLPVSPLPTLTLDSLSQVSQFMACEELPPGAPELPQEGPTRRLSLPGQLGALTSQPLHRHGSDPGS
row,Compound,"hERG current change (%, negative = inhibition) at 10uM [%]"
1,COc1ccc(N2CC(C(=O)N3CCC(c4nc5ccccc5[nH]4)CC3)CC2=O)cc1 (stereo not shown),-19.3
2,CCNC(=O)c1ccccc1NC(=O)c1cccc(S(=O)(=O)N2CCOCC2)c1,-71.5
3,CCOc1cc(S(=O)(=O)N(CC)CC)ccc1Br,-11.8
4,CC(C)CNC(CC(=O)Nc1cccc([N+](=O)[O-])c1)C(=O)O (stereo not shown),-1.01
5,CCCC(C)C(=O)Nc1ccccc1C(=O)OCC (stereo not shown),-4.39
6,C=CCn1c(O)c(C=NC2CCN(Cc3ccccc3)CC2)c(=O)[nH]c1=O,-33.5
7,C=CCn1c(SCC(=O)NCCc2ccccc2)nc2c([nH]c3ccccc32)c1=O,-3.29
8,Cc1ccc(O)c(Nc2nc(-c3ccccc3)nc3ccccc23)c1,14.9
9,COc1ccc(CCNC(=O)CCCOc2ccc(Cl)cc2)cc1OC,-15.3
10,CN(C)c1nc(N)c([N+](=O)[O-])c(NCC2CCCO2)n1 (stereo not shown),7.07
11,CCc1nnc(NC(=O)CSc2nnc(-c3cccnc3)n2CCc2ccccc2)s1,-2.07
12,Cc1ccc(N2C(=O)CS(=O)(=O)CC2=O)cc1,22.9
13,COc1ccc(/C=N/NC(=O)c2nnn(-c3nonc3N)c2-c2cccs2)c(OC)c1,13.1
14,COc1cc(C)nc(N2CCCC(C(=O)Nc3ccccc3Br)C2)n1 (stereo not shown),8.77
15,Cc1ccc(S(=O)(=O)N2CCN(C(=O)COC(=O)CCc3ccccc3)CC2)c(C)c1,-8.38
16,O=C1CCC(C(=O)OCC(=O)c2c[nH]c3ccccc23)=NN1,1.19
17,CCOC(=O)C1(Cc2ccccc2)CCN(Cc2ccc(COC)o2)CC1,-19.1
18,Cc1cc(N2CCN(C(=O)Nc3ccc(F)cc3F)CC2)c2ccccc2n1,-72.2
19,COc1ccc2ccccc2c1CNCc1ccccn1.Cl,-51.8
20,S=C(NCCc1ccccc1)NCCc1cnc[nH]1,-4.01
21,CS(=O)(=O)N(CC(=O)N1CCN(Cc2ccccc2)CC1)c1ccc2c(c1)OCCO2,-5.94
22,COc1ccc(NC(=O)Cn2nnc(C(=O)NCc3ccc4c(c3)OCO4)c2N)c(OC)c1,18.1
23,COc1ccc(NS(=O)(=O)c2cccc(C(=O)NCC3(N(C)C)CCCCC3)c2)cc1,-40.6
24,Cc1cc(NC(=O)c2cnn3c(C(F)(F)F)cc(-c4ccc(Br)cc4)nc23)no1,24.4
25,CN(CCC#N)C(=O)c1cc2c(s1)-c1ccccc1SC2,-8.88
26,C/C(N)=C(/C#N)C(=O)CSc1nn(-c2ccc(Cl)cc2)c(=S)s1,12.9
27,Cc1ccc(N/N=C(\C#N)C(=N)N2CCCCC2)cc1,-47.7
28,Cc1ccc(C)c(S(=O)(=O)Nc2ccc(C(=O)NCCc3ccccn3)cc2)c1,10.2

row,Compound,"hERG current change (%, negative = inhibition) at 10uM [%]"
1,CCOC(=O)C1CCN(C(=O)COc2ccc(N(C)S(=O)(=O)c3ccc(C)cc3)cc2)CC1,-57.7
2,COc1ccc(-c2nnc3n2CCCCC3)cc1,19.9
3,C[C@@H](C(=O)NC1CCN(Cc2ccccc2)CC1)N1C(=O)N2CCc3c([nH]c4ccccc34)[C@@]2(C)C1=O,-77.8
4,Cc1ccc(S(=O)(=O)N2CCCCC2)cc1NC(=O)CCc1nc2ccccc2c(=O)[nH]1,-24.3
5,CCOc1ccc(C(=O)N2CCCC(c3nc(-c4ccc(C)o4)no3)C2)cc1 (stereo not shown),-60.2
6,COc1ccc2nc(C)cc(N3CCN(c4ccccc4)CC3)c2c1,-66.7
7,Cc1ccc(NS(=O)(=O)c2ccc(C(=O)NNC(=O)c3ccccc3O)cc2)cc1,0.906
8,Cc1ccc(/C=N/N2CCN(Cc3ccccc3)CC2)s1,-15.7
9,CC1(C)CC2CC(C)(CN2C(=O)C23CCC(C)(C(=O)O2)C3(C)C)C1 (stereo not shown),-8.69
10,Cc1ccc(C)c(S(=O)(=O)N2CCN(C(=O)Cn3c(C(F)(F)F)nc4ccccc43)CC2)c1,-1.16
11,CC(Cc1ccccc1)NC(=O)Cc1ccc([N+](=O)[O-])cc1 (stereo not shown),-17.8
12,Cc1cccc(CN2CCN(Cc3cccc(-n4cccn4)c3)CC2CCO)n1 (stereo not shown),-45.7
13,CC(C)CC(=O)N/N=C/c1c(N)n(C)c(=O)n(C)c1=O,21.7
14,CCCCn1c(O)c(C=Nc2c(C)n(C)n(-c3ccccc3)c2=O)c(=O)[nH]c1=O,4.96
15,COc1ccccc1C(=O)Nc1ccnn1C1CCN(Cc2cnn(C)c2)CC1,-55.6
16,CCOC(=O)NC1(C(F)(F)F)N=C(c2ccccc2)NC1=O (stereo not shown),4.77
17,CCc1nn2c(N3CCOCC3)cc(C)nc2c1-c1ccc(F)cc1,0.767
18,O=C(CN1CCN(c2ccc([N+](=O)[O-])cc2)CC1)c1ccccc1,-75
19,[Cl-].c1ccc(-c2c[nH]c3[n+]2CCCCC3)cc1,-2.27
20,COc1ccc(-c2csc3nc(C)nc(N4CCCCC4)c23)cc1OC,-7.85
21,Cc1ccc(-n2c(C)nn(CCOc3ccccc3)c2=O)cc1,1.54
22,NC(=O)CN1CCN(CCN2C(=O)c3cccc4cccc(c34)C2=O)CC1,-5.61
23,CCOC(=O)CC(=O)CSc1ncnc2c1oc1ccccc12,5.2
24,c1cncc(-c2nc(-c3ccc4c(c3)OCCO4)cs2)c1,-4.72
25,Cc1sc2nc(C)n(/N=C/c3ccccc3O)c(=O)c2c1C,-7.37
26,COc1cc(C(CC(=O)N2CCCC2)c2c(OC)cc(OC)c3ccc(=O)oc23)cc(OC)c1OC (stereo not shown),2.42
27,CN(C)CCCNCCNC(=O)/C=N\O.Cl,-65.4
